Measurements published in PubChem BioAssay AID504332 (National Center for Advancing Translational Sciences (NCATS), 2011).
Several values for one entry are separate records, joined by “and”; a condition that tells them apart may be missing. Equal entries are not always repeated. Screen size: about 350,000 compounds; about 31,000 (8.9%) were called active. Inconclusive results (about 15%) are left out. The sample holds actives, similar compounds and a random draw of the others, so the mix is not that of the screen. The call rests on the fitted dose curve; in most records, active means well fitted inhibition curve with a large enough effect; inconclusive means small, poorly fitted or top-dose-only effect; inactive means no such curve, though single readings can be large or run the other way. Some structures have more than one record in an assay (separate samples or runs), and their calls can disagree.

biological target: Histone-lysine N-methyltransferase EHMT2 (Homo sapiens) (UniProt Q96KQ7); experiment: qHTS Assay for Inhibitors of Histone Lysine Methyltransferase G9a; conditions: G9a H3K9 monomethylation, AlphaScreen, 2 h; series mostly up to 59 µM; activity, negative = inhibition: at the top concentration; further: nearly all actives have a fitted effect of over 75% in size
Sequence (Q96KQ7 913-1193 limits assumed): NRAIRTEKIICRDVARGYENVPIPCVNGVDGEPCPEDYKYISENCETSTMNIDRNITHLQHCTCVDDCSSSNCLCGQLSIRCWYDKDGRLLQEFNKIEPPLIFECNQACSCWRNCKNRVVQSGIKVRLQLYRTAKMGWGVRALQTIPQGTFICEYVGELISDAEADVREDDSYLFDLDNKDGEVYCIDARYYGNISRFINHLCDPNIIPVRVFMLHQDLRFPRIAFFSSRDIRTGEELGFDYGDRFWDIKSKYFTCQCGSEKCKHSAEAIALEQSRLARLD
Method in brief: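 G9a (20 nM) preincubated 15 min RT with compounds, then 500 nM biotinylated H3K9 peptide and 20 uM SAM added; 2 h RT reaction. Monomethyl-H3K9 product detected by AlphaScreen with anti-H3K9me1 antibody, streptavidin donor and anti-rabbit IgG acceptor beads.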
On the % scale 0 is the no-effect control and ±100 the full control effect; potency means the concentration at half of the fitted maximal effect.

| Compound | activity, negative = inhibition | Potency |
| --- | --- | --- |
| CC1(C)Cc2ccccc2-c2[nH]c(=S)[nH]c(=O)c21 | – | 10 µM (active) |
| Cc1ccccc1OCC(=O)Nc1c(C(=O)Nc2ccccc2F)oc2ccccc12 | 40.1% (inactive) | – |
| COc1ccc2c(CC(=O)OCC(=O)NC(N)=O)coc2c1 | -0.798% [at 102 µM] (inactive) | – |
| Cc1nn(Cc2ccccc2)c(C)c1CNC(=O)c1ccc(F)c(S(=O)(=O)N2CCOCC2)c1 | -14.2% [at 12.7 µM] (inactive) | – |
| Cc1cc(C(=O)COc2ccccc2Cl)c(C)n1C1CC1 | 15.7% [at 0.501 µM] (inactive) | – |
| CC(C)C(=O)NCC(c1cccs1)S(=O)(=O)c1ccc(F)cc1 (stereo not drawn) | -1.3% [at 102 µM] (inactive) | – |
| COc1cccc(NC(=O)Nc2ccc3c(c2)N(C)C(=O)c2ccccc2S3)c1 | -33.9% (inactive) | – |
| COc1ccc(/C=C2\SC(=S)N(CCC(=O)Nc3cccc(C(=O)O)c3)C2=O)cc1OC | -17.4% [at 102 µM] (inactive) | – |
| CCC(C)CCN1CCN=C1N(C)C (stereo not drawn) | 2.04% [at 2.33 µM] (inactive) | – |
| O=C(N[C@@H](Cc1ccccc1)C(=O)OCc1ccccc1)c1nc[nH]c1C(=O)NC1CCNCC1 | -7.95% [at 2.33 µM] (inactive) | – |
| Cc1cc(NC(=O)c2ccc(-c3ccc(Cl)cc3)o2)cc(-c2nc3ncccc3o2)c1O | 3.7% (inactive) | – |
| COc1ccc(CN2CCCC(CNC(=O)c3ccc(F)cc3)C2)cc1OC (stereo not drawn) | 31.5% [at 102 µM] (inactive) | – |
| Cc1ccc(-c2cc(C(=O)N/N=C/C=C/c3ccco3)c3ccccc3n2)cc1C | – | 44.7 µM (active) |
| COc1cccc(OC)c1C(=O)Nc1nnc(C(C)C)s1 | -41.9% [at 102 µM] (inactive) | – |
| COc1ccc(C(=O)ON=C2c3ccccc3-c3ccccc32)cc1OC | 12.7% (inactive) | – |
| CCOc1ccccc1NC(=S)NC(=O)CCc1ccccc1 | -3.32% [at 102 µM] (inactive) | – |
| CCN(c1ccccc1)S(=O)(=O)c1cccc(C(=O)O)c1 | – | 79.4 µM (active) |
| Cc1ccc(OCc2nc3ccccc3n2C)cc1 | 4.42% [at 0.501 µM] (inactive) | – |
| COc1ccc(C2CC(c3cccs3)=NN2c2ccccc2)cc1 (stereo not drawn) | 400% [at 102 µM] (inactive) | – |
| O=C(Nc1nnc(C2CC(=O)N(c3ccc(Cl)cc3)C2)s1)c1ccco1 (stereo not drawn) | -2.59% (inactive) | – |
| O=C1c2ccccc2C(=O)N1c1cccc2ccccc12 | 2.93% [at 102 µM] (inactive) | – |
| CCN(CCCNC(=O)c1cc2c(=O)n(CC)c3ccccc3c2s1)Cc1ccccc1 | 2.01% (inactive) | – |
| CCOC(=O)C1CCN(C(=O)c2cccc(S(=O)(=O)N(CC)c3ccccc3)c2)CC1 | -14.3% [at 12.7 µM] (inactive) | – |
| O=C1c2ccccc2-c2ncnc3c(N4CCOCC4)cc(N4CCOCC4)c1c23 | – | 50.1 µM (active) |

| Compound | activity, negative = inhibition | Potency |
| --- | --- | --- |
| Cc1ccc(C(=O)/C=C/c2c(C)nn(-c3ccccc3)c2Cl)cc1 | -24.2% (inactive) | – |
| COc1cc(NC(=O)c2nc3ccccc3nc2C)cc(OC)c1OC | -32.1% (inactive) | – |
| Cc1cccc(N=C2SC(C)CN2C(=O)CN2C(=O)NC3(CCCC3)C2=O)c1 (stereo not drawn) | -1.2% [at 0.501 µM] (inactive) | – |
| COCCCNc1nc2c(-c3cccc(C)c3)nnn2c2ccc(Cl)cc12 | 3.35% [at 0.501 µM] (inactive) | – |
| COc1ccccc1NC(=O)C1=C(C)NC2=C(C(=O)CCC2)C1c1ccc(C)o1 (stereo not drawn) | – | 50.1 µM (active) |
| C=CCN1CN(S(=O)(=O)c2ccc(OC)cc2)c2nc3ccccc3nc21 | – | 7.08 µM (active) |
| O=[N+]([O-])c1ccc(N2CCN(c3ccc(O)cc3)CC2)c(Cl)c1 | – | 3.16 µM (active) |
| COc1ccc2oc(-c3ccc(C)c(NC(=O)c4sc5ccccc5c4Cl)c3)nc2c1 | -23.3% (inactive) | – |
| C[N+](C)(CCCCCC[N+](C)(C)CCCN1C(=O)c2cccc3cccc(c23)C1=O)CCCN1C(=O)c2cccc3cccc(c23)C1=O | – | inactive and 22.4 µM (active) |
| COc1cc2c(cc1OC)C(COc1ccc(F)cc1)N(C(=O)c1ccccc1F)CC2 (stereo not drawn) | -0.587% (inactive) | – |
| CCOC(=O)c1c(S(=O)(=O)N2CCCC(C(=O)NCc3ccc(F)cc3)C2)c(C)n(CC)c1C (stereo not drawn) | -3.56% (inactive) | – |
| COC(=O)c1ccc(COC(=O)c2cnc(Cl)c(Cl)c2)cc1 | 17.8% [at 102 µM] (inactive) | – |
| CCCCc1ccc(NS(=O)(=O)c2cccc(C(=O)N3CCCN(C)CC3)c2)cc1 | 18.4% (inactive) | – |
| COc1ccc(NC(=O)CN(C)CC(=O)Nc2cccc(C(F)(F)F)c2)cc1 | 6.72% [at 102 µM] (inactive) | – |
| COc1ccc(CNc2ccc3c(c2)CCC3)cc1OC | – | 39.8 µM (active) |
| COCCNC(=O)c1ccc2nc(Cc3ccc(OC)c(OC)c3)oc2c1 | 42.5% [at 102 µM] (inactive) | – |
| Cc1cc(C)c(S(=O)(=O)N(C)CC(=O)NCC2CCCO2)c(C)c1 (stereo not drawn) | 24.8% [at 102 µM] (inactive) | – |
| Cc1cc(C(=O)Nc2cccc(C(F)(F)F)c2)c2c(C)nn(-c3cccc(F)c3)c2n1 | 5.99% (inactive) | – |
| O=C(N/N=C/c1ccc(OCc2ccccc2)cc1)c1ccc(O)cc1 | 6.52% [at 102 µM] (inactive) | – |
| Cc1cc(O)c(NC(=O)c2ccc(C)c([N+](=O)[O-])c2)cc1C | 5.04% [at 102 µM] (inactive) | – |
| COC(=O)c1sc(N2CCN(Cc3ccccc3)CC2)nc1N | -23.6% [at 102 µM] (inactive) | – |
| CC(C)(C)OC(=O)N[C@H](C(=O)OC(C)(C)C)c1ccc(Br)cc1 | 2.34% [at 0.501 µM] (inactive) | – |
| FC(F)(F)c1cccc(Nc2ncnc3ccccc23)c1 | 8.16% [at 12.7 µM] (inactive) | – |
| CCC(=O)N1CCc2cc(S(=O)(=O)NC(Cc3ccccc3)C(=O)NCc3ccc(C)cc3)ccc21 (stereo not drawn) | 1.8% (inactive) | – |
